Assay [1] is described as follows: anti-His antibody binders, primary screen, artefact control for SMM control protein annotation, biochemical, small-molecule microarray, 635 nm fluorescence (AID 1128).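 Also: score merges feature fluorescence with signal-to-noise for each printed compound spot.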 The following applies: anti-His Alexa647 antibody binding, higher = more signal.
Assay [2] concerns Human papillomavirus type 1a E7 protein (residues 1-88). Briefly: HPV1a E7 small-molecule binders, primary screen, biochemical, small-molecule microarray, residues 1-88, 635 nm (AID 1129). The conditions noted are these: small-molecule microarray binding, fluorescence 635 nm; higher = more signal.
Assay [3] concerns the target Focal adhesion kinase 1 (Homo sapiens) (UniProt Q05397). Briefly: small-molecule microarray binders of FAK, primary screen, biochemical, 635/667 nm fluorescence, BSA, DTT (AID 1130).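 Also: composite of spot emission at 667 nm and signal to noise over triplicate slides.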 The following applies: PTK2 binding, 635 nm fluorescence, higher = more signal.
Assay [4] deals with Fibrinogen (Alexa647-labelled). As to the kind of experiment: fibrinogen binders on compound microarrays, profiling panel, artefact control for SMM control-protein annotation, biochemical, small-molecule microarray, 635/667 nm fluorescence (AID 1131).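 Also: z-score merges 667 nm fluorescence with per-spot signal-to-noise over triplicate slides.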 The following applies: fibrinogen-A647 binding fluorescence, higher = more signal.
Assay [5] addresses Follistatin (Homo sapiens) (UniProt P19883). Briefly: follistatin binders on small-molecule microarrays, primary screen, biochemical, small-molecule microarray, 635/667 nm fluorescence (AID 1132). The conditions noted are these: FST binding, 635 nm fluorescence, higher = more signal.
Assay [6] addresses Fibroblast growth factor 2 (Homo sapiens) (UniProt P09038). As to the kind of experiment: FGF2 binders on small-molecule microarrays, primary screen, biochemical, small-molecule microarray, 635/667 nm fluorescence (AID 1133). The conditions noted are these: small-molecule microarray binding, FGF2, fluorescence 635/667; higher = more signal.
A short description of assay [7]: mitochondrial membrane potential change in A549 cells, profiling panel, cell-based, JC-1 fluorescence, basal, 24 h, 100 nL (AID 1138).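 Also: A549 lung adenocarcinoma cells under basal conditions with no added stimulus; test concentration not given here.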 The following applies: higher = more signal.
Assay [8] deals with Lefty1. As to the kind of experiment: Lefty1 binders on small-molecule microarrays, primary screen, biochemical, small-molecule microarray, 635/667 nm fluorescence (AID 1139). The conditions noted are these: small-molecule microarray binding, fluorescence 635/667; higher = more signal.
Assay [9] deals with wheat germ agglutinin (Triticum aestivum), Alexa647-labelled. Briefly: wheat germ agglutinin binders on compound microarrays, profiling panel, artefact control for SMM control-protein annotation, biochemical, small-molecule microarray, 635/667 nm fluorescence (AID 1140).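 Also: score merges 667 nm feature emission with signal to noise over triplicate slides.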 The conditions noted are these: WGA-A647 binding, 635 nm fluorescence, higher = more signal.
The target of assay [10] is Luciferin 4-monooxygenase (Photinus pyralis) (UniProt P08659). Briefly: firefly luciferase enzyme inhibitors, primary screen, biochemical, luminescence, purified enzyme, 2006 set (AID 1141).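 Also: cell-free assay with purified firefly luciferase at 100 ng per well in PBS; test concentration not given here.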 The conditions noted are these: SteadyGlo luminescence, 30 min, higher = more signal, called active from +8 up or from −8 down.
Sequence of Luciferin 4-monooxygenase (Photinus pyralis) (P08659 whole entry, looked up): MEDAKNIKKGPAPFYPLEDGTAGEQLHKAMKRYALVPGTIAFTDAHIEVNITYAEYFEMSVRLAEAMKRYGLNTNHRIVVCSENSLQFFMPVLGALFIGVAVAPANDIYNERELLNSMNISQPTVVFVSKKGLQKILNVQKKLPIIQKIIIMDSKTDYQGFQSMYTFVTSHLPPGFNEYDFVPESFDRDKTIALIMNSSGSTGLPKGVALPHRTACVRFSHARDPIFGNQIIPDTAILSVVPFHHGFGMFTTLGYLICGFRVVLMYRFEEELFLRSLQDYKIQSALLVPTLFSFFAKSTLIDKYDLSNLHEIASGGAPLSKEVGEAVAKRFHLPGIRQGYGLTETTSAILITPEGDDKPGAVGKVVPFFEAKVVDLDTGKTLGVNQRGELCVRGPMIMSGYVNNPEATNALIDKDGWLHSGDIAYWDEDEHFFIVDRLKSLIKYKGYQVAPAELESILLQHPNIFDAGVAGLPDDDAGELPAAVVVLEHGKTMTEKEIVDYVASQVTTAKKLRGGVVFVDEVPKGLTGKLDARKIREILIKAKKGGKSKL
Assay [11] has as its system Wnt5a (protein binding on small-molecule microarray). As to the kind of experiment: Wnt5a binders on small-molecule microarray, primary screen, biophysical, 635/667 nm fluorescence (AID 1142).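 Also: fluorescence read at 667 nm with signal to noise per printed feature.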 The following applies: 635 nm fluorescence, higher = more signal.
A short description of assay [12]: cell viability in Huh7 cells, primary screen, cytotoxicity control for HCV replication inhibitor project, CellTiter-Glo luminescence, basal, 48 h (AID 1143).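 Also: Huh7 hepatoma cells carrying a hepatitis C replication reporter with no stimulus; test concentration not given here.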 The following applies: Huh7 HCV replicon, higher = more signal, called active from +8 up or from −8 down. (ATP-based viability assays read luminescence as a measure of living cells.)
The nature of assay [13]: P. aeruginosa biofilm formation inhibitors, primary screen, PAO1 strain, BacTiter-Glo luminescence, LB-PBS (AID 1144). The conditions noted are these: 12 h, higher = more signal.
Assay [14] is described as follows: CREB reporter modulators without forskolin, primary screen, cell-based, PC12, CRE-LacZ reporter, unstimulated (AID 1145). The following applies: no forskolin, luminescence, 4.5 h, higher = more signal, called active from +8 up or from −8 down.
Assay [15] in a line: CREB reporter modulators under forskolin, primary screen, cell-based, PC12, CRE-LacZ reporter, forskolin-stimulated (AID 1146).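 Also: PC12 cells with 6xCRE LacZ reporter stimulated by forskolin 10 µM; beta-galactosidase reporter signal reflecting CREB driven transcription.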 The following applies: luminescence, 4.5 h, higher = more signal, called active from +8 up or from −8 down.
The target in assay [16] is Streptavidin (Streptomyces avidinii) (UniProt P22629). Briefly: streptavidin binders on small-molecule microarray, primary screen, artefact control for SMM compound annotation, biophysical, 635/667 nm fluorescence (AID 1147).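 Also: signal reflects streptavidin binding to arrayed compounds as a control protein.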 The conditions noted are these: streptavidin binding, higher = more signal.
Sequence of Streptavidin (Streptomyces avidinii) (P22629 whole entry, looked up): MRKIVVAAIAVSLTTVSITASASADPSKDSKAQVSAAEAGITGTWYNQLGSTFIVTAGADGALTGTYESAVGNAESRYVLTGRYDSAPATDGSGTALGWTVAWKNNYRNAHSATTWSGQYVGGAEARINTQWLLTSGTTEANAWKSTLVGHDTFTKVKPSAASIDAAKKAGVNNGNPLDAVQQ
Assay [17] in a line: small-molecule binders of probe aInhba, primary screen, biochemical, small-molecule microarray, 635/667 nm fluorescence (AID 1148).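 Also: score merges 667nm spot fluorescence with signal-to-noise for antibody binding to printed compounds.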 The following applies: higher = more signal.
Assay [18] deals with Torsin-1A (Homo sapiens) (UniProt O14656). As to the kind of experiment: torsin A binders from cell lysate, primary screen, small-molecule microarray, wild-type, 635/667 nm (AID 1149). The conditions noted are these: COS7 hTOR1A-WT lysate, 635 nm fluorescence, higher = more signal.
Sequence of Torsin-1A (Homo sapiens) (O14656 whole entry, looked up): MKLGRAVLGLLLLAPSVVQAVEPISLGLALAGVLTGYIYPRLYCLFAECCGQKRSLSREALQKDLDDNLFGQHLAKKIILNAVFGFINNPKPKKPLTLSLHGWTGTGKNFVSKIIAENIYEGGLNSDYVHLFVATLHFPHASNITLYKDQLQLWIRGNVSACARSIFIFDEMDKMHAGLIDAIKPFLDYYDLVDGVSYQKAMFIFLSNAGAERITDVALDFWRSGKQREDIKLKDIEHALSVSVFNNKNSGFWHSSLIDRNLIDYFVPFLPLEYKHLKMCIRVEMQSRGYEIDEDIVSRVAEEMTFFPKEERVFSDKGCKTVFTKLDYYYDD
For assay [19] the target is unchanged. Briefly: small-molecule binders of mutant TOR1A in lysate, primary screen, cell lysate, small-molecule microarray, COS7 lysate, 635/667 nm fluorescence (AID 1150).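 Also: score pools 667 nm emission and signal to noise measuring lysate protein binding.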 The conditions noted are these: COS7 hTOR1A mutant lysate, 635 nm fluorescence, higher = more signal.
The test system of assay [20] is Sonic hedgehog protein (Shh). Briefly: small-molecule binders of Shh protein, primary screen, biochemical, small-molecule microarray, 635/667 nm fluorescence (AID 1151).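 Also: Shh protein binding to compounds spotted on small-molecule microarray slides; score combines spot fluorescence intensity with signal-to-noise across triplicate slides.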 The conditions noted are these: small-molecule microarray binding, 635 nm fluorescence; higher = more signal.

SMILES strings stand for the structures. Activity calls are given as the source filed them. Unless noted, no rule for the calls is given here.

Sequence of Focal adhesion kinase 1 (Homo sapiens) (Q05397 whole entry, looked up): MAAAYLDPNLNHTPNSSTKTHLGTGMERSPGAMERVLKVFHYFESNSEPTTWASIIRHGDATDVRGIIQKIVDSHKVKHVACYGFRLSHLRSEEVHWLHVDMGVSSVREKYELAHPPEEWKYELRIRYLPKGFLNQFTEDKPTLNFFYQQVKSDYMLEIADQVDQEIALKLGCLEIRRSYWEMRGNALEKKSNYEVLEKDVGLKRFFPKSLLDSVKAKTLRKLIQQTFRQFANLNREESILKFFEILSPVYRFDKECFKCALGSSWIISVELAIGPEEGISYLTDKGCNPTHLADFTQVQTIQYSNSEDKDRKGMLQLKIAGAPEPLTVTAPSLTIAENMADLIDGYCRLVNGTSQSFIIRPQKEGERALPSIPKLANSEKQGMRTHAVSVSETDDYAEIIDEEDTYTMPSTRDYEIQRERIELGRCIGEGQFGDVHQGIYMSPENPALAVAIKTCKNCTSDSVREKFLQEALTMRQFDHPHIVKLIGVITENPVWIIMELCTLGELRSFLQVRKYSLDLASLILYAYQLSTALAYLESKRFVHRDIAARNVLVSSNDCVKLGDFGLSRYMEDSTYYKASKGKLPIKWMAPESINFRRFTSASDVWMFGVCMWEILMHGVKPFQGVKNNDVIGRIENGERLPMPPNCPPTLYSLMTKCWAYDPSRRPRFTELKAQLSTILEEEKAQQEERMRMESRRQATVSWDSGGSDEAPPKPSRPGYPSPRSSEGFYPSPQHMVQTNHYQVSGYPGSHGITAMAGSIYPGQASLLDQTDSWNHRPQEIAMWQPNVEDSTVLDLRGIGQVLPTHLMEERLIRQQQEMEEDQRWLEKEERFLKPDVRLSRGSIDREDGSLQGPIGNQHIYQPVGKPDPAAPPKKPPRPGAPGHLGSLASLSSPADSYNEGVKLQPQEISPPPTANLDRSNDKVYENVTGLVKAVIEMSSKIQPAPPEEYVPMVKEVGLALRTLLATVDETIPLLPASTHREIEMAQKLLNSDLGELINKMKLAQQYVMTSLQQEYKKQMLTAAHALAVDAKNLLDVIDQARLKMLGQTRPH
Sequence of Follistatin (Homo sapiens) (P19883 whole entry, looked up): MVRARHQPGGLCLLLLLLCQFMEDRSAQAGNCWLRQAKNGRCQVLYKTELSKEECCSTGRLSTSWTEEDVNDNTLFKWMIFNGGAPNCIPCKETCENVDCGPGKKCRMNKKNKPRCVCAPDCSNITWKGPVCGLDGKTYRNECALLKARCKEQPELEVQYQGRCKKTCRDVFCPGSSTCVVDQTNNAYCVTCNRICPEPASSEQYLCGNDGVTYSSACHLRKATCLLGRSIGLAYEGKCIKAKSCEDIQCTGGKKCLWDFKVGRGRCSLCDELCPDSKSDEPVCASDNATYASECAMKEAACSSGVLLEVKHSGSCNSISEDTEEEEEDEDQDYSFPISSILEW
Sequence of Fibroblast growth factor 2 (Homo sapiens) (P09038 whole entry, looked up): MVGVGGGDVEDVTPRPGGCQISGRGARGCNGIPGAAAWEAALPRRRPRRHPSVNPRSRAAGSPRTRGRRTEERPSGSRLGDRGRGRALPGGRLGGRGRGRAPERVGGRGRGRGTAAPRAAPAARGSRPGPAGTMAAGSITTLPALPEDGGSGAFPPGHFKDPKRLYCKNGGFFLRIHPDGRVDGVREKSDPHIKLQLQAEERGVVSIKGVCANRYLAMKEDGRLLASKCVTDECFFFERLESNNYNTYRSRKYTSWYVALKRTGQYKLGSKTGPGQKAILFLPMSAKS

As to `COc1cc(C(O)C2C=CC3C(=O)N(C)C(=O)C3N2NC(=O)OC(C)(C)C)cc(OC)c1OC` (stereo not given), the composite z-score was 1.28 in assay [1]; 1.21 in [2]; 0.474 in assay [3]; 1.03 in assay [4]; 0.0314 in assay [5]; -0.0371 in assay [6]. Also, the composite z-score in [8] is -0.338; in assay [9], 0.807; in assay [11] it was 0.653; in assay [16] it was 0.671; in assay [17], 0.798; in [18] it was -0.146. Also, the composite z-score was 0.727 in assay [19] and -0.32 in assay [20]. Also, the z-score is -0.54 in [7]; 0.225 (inactive) in assay [10]; 0.778 (inactive) in assay [12]; 0.66 (inactive) in [13]; -0.326 (inactive) in assay [14]; 1.25 (inactive) in assay [15].
Turning to `CCOC(=O)C[C@H]1[C@H](OC(=O)Cc2ccc3c(c2)OCO3)[C@@H](NC(=O)c2ccccc2)c2cc(OCCCO)ccc2N1C(=O)c1ccc2ccccc2n1`, the composite z-score in [1] is 0.0936; in [2] it was 0.445; in assay [3], -0.0584; in assay [4], 0.204; in [5], 0.166; in assay [6], 0.77. Moreover, the composite z-score in assay [8] is 0.447; in [9] it was 0.473; in [11], -0.112; in assay [16], 0.965; in assay [17] it was -0.0418; in assay [18] it was 0.0426. Also, the results for the composite z-score in assay [19] and in assay [20] were 1.19 and 0.844, respectively. Further, the z-score in assay [7] was 0.925; in [10], -1.43 (inactive); in [12] it was -0.629 (inactive); in assay [13] it was 0.581 (inactive); in assay [14], 11 (active); in assay [15] it was -0.981 (inactive).
Consider `COc1cccc(C[C@H]2C[C@@H](CO[Si](C(C)C)(C(C)C)C(C)C)N3C(=O)[C@]4(C(C)=O)O[C@]23[C@H]2C(=O)N(C)C(=O)[C@H]24)c1`, for which the composite z-score amounted to 0.786 in [1]; 1.04 in [2]; 0.353 in [3]; 0.674 in assay [4]; 0.9 in [5]; 0.865 in assay [6]. Besides, the composite z-score in assay [8] was 1.19; in assay [9] it was 0.425; in assay [11], 0.205; in assay [16], 0.636; in assay [17], -0.008; in assay [18], 0.0282. Moreover, the composite z-score in [19] worked out at 0.611; in [20], 1.09. In addition, the z-score in assay [7] was 1.51; in assay [10], 0.216 (inactive); in assay [12], -4.4 (inactive); in assay [13], 0.0793 (inactive); in [14] it was 1.62 (inactive); in assay [15], 0.325 (inactive).
Take `COC(=O)[C@@]1(Cc2ccccc2)[C@H]2c3cc(C(=O)N(C)C)n(Cc4ccc(O)c(OC)c4)c3C[C@H]2CN1C(=O)c1ccccc1`: the composite z-score was 2.42 in assay [1]; 1.11 in [2]; 1.12 in assay [3]; 0.418 in [4]; 0.465 in assay [5]; -0.875 in [6]. Besides, the composite z-score in [8] was -0.239; in assay [9] it was -0.0465; in assay [11] it was 0.672; in assay [16], 0.468; in assay [17] it was 0.877; in assay [18], 0.698. The composite z-score in assay [19] is 1.06; in assay [20] it was -0.851. Also, the z-score in assay [7] was -1.29; in assay [10], 1.19 (inactive); in [12], -4.52 (inactive); in [13], -0.886 (inactive); in [14], -0.565 (inactive); in assay [15], 0.883 (inactive).
As to `COC(=O)c1ccc(OC)c(/C=C\CC(CCc2ccccc2)OC(=O)c2ccncc2)c1` (stereo not given), the composite z-score in [1] was 0.499; in [2], -0.235; in assay [3], -0.21; in [4], -0.358; in assay [5], 1.45; in assay [6], 1.23. Moreover, the composite z-score in assay [8] was 1.01; in assay [9], 0.334; in [11], -0.272; in assay [16], 0.925; in assay [17], -0.404; in assay [18], 0.175. Besides, the composite z-score is 0.092 in assay [19] and 1.25 in [20]. In addition, the z-score in assay [7] is 1.38; in [10], -0.912 (inactive); in [12] it was -1.66 (inactive); in [13] it was 1.02 (inactive); in [14], 1.75 (inactive); in assay [15], 0.455 (inactive).

The values are drawn from PubChem BioAssay.
